A selection: hits, their analogues and other compounds. The true share with any hit is near 19%.
IL1B secr inh: inflammasome signaling inhibition, IL-1 beta readout. THP-1 LPS/ATP IL-1B secretion, AlphaLISA, 16 h; hits give low values. activity change, % at 57.5 µM. 360,000 compounds, 4.7% hits; in the data active means activity change below about -50%; inconclusive means mostly about -30% to -49%
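Secreted IL-1B measured by AlphaLISA bead assay after 16 h compound exposure of THP-1 cells; compounds (final up to 57.5 uM) added 1 h before LPS (250 ng/mL) and ATP (1.25 mM) stimulation; lower signal means less secretion.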
DT40 TDP1 CPT: DT40-hTDP1 cell growth loss with CPT; chicken DT40 Tdp1-/-;hTDP1 cells + 20 nM CPT, ATP luminescence, 48 h; Potency, µM (top dose mostly 46.2 µM), without a hit: top-dose activity change, negative = growth inhibition, hits mostly inhibitors; 420,000 compounds, 12% hits; AID 686979; further: potency means the concentration at half of the fitted maximal effect; nearly all actives have a fitted effect of over 55% in size
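Chicken DT40 Tdp1-/- cells complemented with human TDP1, 400 cells/well, exposed to compounds plus 20 nM camptothecin for at least 48 h at 37 C; viability read as ATP content by CellTiter-Glo luminescence.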
HT1080NT lethal: kills 2HG-producing HT-1080-NT fibrosarcoma cells. HT-1080-NT fibrosarcoma viability, CellTiter-Glo ATP luminescence, 48 h. Potency, µM (doses to about 46.1 µM), for inactives: at the top dose activity, negative = less viability, usual class: cytotoxic. 360,000 compounds, 1.6% hits. AID 686970;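 further: NT is the 2HG producing partner of a matched IDH1 knockdown line; potency means the concentration at half of the fitted maximal effect; 0% = DMSO-treated cells and -100% = media-only wells without cells; nearly all actives have a fitted effect of over 55% in size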
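Viability by CellTiter-Glo luminescence after 48 h compound exposure at 37C of HT-1080-NT cells (750/well, RPMI, 5% FBS). % activity scaled between DMSO wells and medium-only wells, then curve-fitted and categorized by curve class.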
HT1080 IDH1KD tx: HT-1080 IDH1 knockdown cell toxicity (counter line). AID 686971. Potency, µM (titrated, usually from 46.1 µM), for inactives: top-dose activity, negative = toxicity, hits mostly cytotoxic. HT-1080 IDH1 knockdown viability, ATP luminescence, 48 h. 360,000 compounds, 2% hits;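 further: potency means the concentration at half of the fitted maximal effect; 0% = DMSO wells and -100% = cell-free medium wells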
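Viability of IDH1-knockdown HT-1080 fibrosarcoma cells was assessed by CellTiter-Glo after 48 h at 37 °C with titrated compound; concentration-effect curves were classified by fit quality and response size.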
TDP1 cell noCPT: qHTS for Inhibitors of human tyrosyl-DNA phosphodiesterase 1 (TDP1): qHTS in cells in absence of CPT. Potency, µM (doses to about 46.2 µM), for inactives: at the highest dose activity change, negative = growth inhibition, usual class: inhibitors. DT40 Tdp1-/- hTDP1 cells, no CPT, ATP luminescence, 48 h. 420,000 compounds, 15% hits; further: potency means the concentration at half of the fitted maximal effect; nearly all actives have a fitted effect of over 55% in size
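Chicken DT40 Tdp1-/- cells complemented with human TDP1, screened without camptothecin (DMSO vehicle only), 400 cells/well. Compounds pin-transferred, cells incubated at 37 °C for at least 48 hr. Growth read as ATP-dependent luminescence (CellTiter-Glo, 30 min at RT).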
Starred values were filed as active, the others as inactive. Unless noted, the call rests on the fitted dose curve; in most records, active means well fitted curve in the direction sought with a large enough effect; inconclusive means small, poorly fitted or top-dose-only effect, or another doubt; inactive means no such curve, though single readings can be large; an effect the other way counts as inactive or inconclusive. Unless noted, on the % scale 0 is the no-effect control and ±100 the full control effect.

`CCCc1nc2c3ccccc3ccn2c1Cc1ccc(OC)cc1C` gave IL1B secr inh -11.7, DT40 TDP1 CPT 18.4µM*, HT1080NT lethal -27.7%, HT1080 IDH1KD tx inconclusive and TDP1 cell noCPT inconclusive.
CC1C(=O)Nc2ccc(S(=O)(=O)N3CCCCC3)cc2NC1=O (stereo not drawn) was read as DT40 TDP1 CPT -13.3% and TDP1 cell noCPT inconclusive.
Screening O=S(=O)(Nc1nc2ccccc2nc1N1CCN(CCO)CC1)c1cc(F)ccc1F returned IL1B secr inh 12.9, DT40 TDP1 CPT 23.1µM*, HT1080NT lethal 0.3%, HT1080 IDH1KD tx -2.9% and TDP1 cell noCPT 20.8%.
Screening Cc1ccccc1NC(=O)C(NS(=O)(=O)c1ccc2c(c1)c(=O)n(C)c(=O)n2C)c1ccccc1 (stereo not drawn) returned IL1B secr inh -3.5, DT40 TDP1 CPT inconclusive, HT1080NT lethal 1.6%, HT1080 IDH1KD tx 1.8% and TDP1 cell noCPT 16.4µM*.
`CCOC(=O)C(=O)Nc1nnc2n1CCS2` gave DT40 TDP1 CPT 8.6% and TDP1 cell noCPT -6.8%.
For COc1ccccc1CN(C)C(=O)c1cccc(S(=O)(=O)N2CCc3ccccc3C2)c1 the results were IL1B secr inh inconclusive, DT40 TDP1 CPT inconclusive, HT1080NT lethal 3.8%, HT1080 IDH1KD tx 3.1% and TDP1 cell noCPT 16.4µM*.
For Cc1nn(CCCC(=O)NCc2ccccc2)c(=O)c2c1sc1ccccc12 the results were DT40 TDP1 CPT inconclusive and TDP1 cell noCPT -76.3%.
`COc1cc(Cn2c3ccc(NC(=O)CC(C)(C)C)cc3c(=O)n2C)ccc1F` gave IL1B secr inh -17.7, DT40 TDP1 CPT inconclusive, HT1080NT lethal 3.6%, HT1080 IDH1KD tx 7.3% and TDP1 cell noCPT inconclusive.
`CCOC(=O)n1c(=O)n(Cc2ccc(OC)cc2)c2ccccc21` gave IL1B secr inh 18.8, DT40 TDP1 CPT inconclusive, HT1080NT lethal 14.6µM*, HT1080 IDH1KD tx inconclusive and TDP1 cell noCPT 16.4µM*.
For NNC(=O)C1CCN(S(=O)(=O)c2ccc(Cl)cc2)CC1 the results were IL1B secr inh -10.0, DT40 TDP1 CPT 17.3%, HT1080NT lethal 12.3%, HT1080 IDH1KD tx 4.1% and TDP1 cell noCPT 2.9%.
Screening CC(C)[C@H](NC(=O)OCc1ccccc1)C(=O)OCC(=O)N1C(C)CCCC1C (stereo partly drawn) returned IL1B secr inh 12.1, DT40 TDP1 CPT -2.6%, HT1080NT lethal -2.3%, HT1080 IDH1KD tx 0.5% and TDP1 cell noCPT -29.9%.
`COc1cccc(NS(=O)(=O)c2ccc3[nH]cc(C(=O)NCCc4ccc(C)cc4)c(=O)c3c2)c1` gave DT40 TDP1 CPT 14.6µM* and TDP1 cell noCPT 16.4µM*.
`NS(=O)(=O)c1ccc(NC(=O)Nc2ccc(C(F)(F)F)cc2)cc1` gave IL1B secr inh -57.9*, DT40 TDP1 CPT inconclusive, HT1080NT lethal inconclusive, HT1080 IDH1KD tx 20.6µM* and TDP1 cell noCPT 18.4µM*.
For C[C@H](CO)N1C[C@H](C)[C@@H](CN(C)S(=O)(=O)c2ccc(F)cc2)Oc2ccc(NS(=O)(=O)c3ccccc3)cc2C1=O the results were IL1B secr inh -9.8, DT40 TDP1 CPT 0.9%, HT1080NT lethal 1.4%, HT1080 IDH1KD tx 0.4% and TDP1 cell noCPT -5.5%.
`O=C1CC(N2CCN(c3ccc(S(=O)(=O)N4CCCC4)cc3)CC2)C(=O)N1c1ccc(F)cc1` (stereo not drawn) gave IL1B secr inh 6.7, DT40 TDP1 CPT 7.4%, HT1080NT lethal 15.4%, HT1080 IDH1KD tx 17.9% and TDP1 cell noCPT -1.9%.
COCCNc1nc(NCc2ccccc2OC)c2sccc2n1 was read as IL1B secr inh -25.2, DT40 TDP1 CPT 23.1µM*, HT1080NT lethal inconclusive, HT1080 IDH1KD tx inconclusive and TDP1 cell noCPT 16.4µM*.
`O=C(NC(=S)Nc1ccccn1)c1ccccc1` gave IL1B secr inh 7.5, DT40 TDP1 CPT -21.7%, HT1080NT lethal -0.4%, HT1080 IDH1KD tx 1.2% and TDP1 cell noCPT inconclusive.
For COc1ccccc1C1CC(=O)NC(C)=C1C(=O)OC(C)C (stereo not drawn) the results were IL1B secr inh 15.5, DT40 TDP1 CPT inconclusive, HT1080NT lethal 7.0%, HT1080 IDH1KD tx 0.9% and TDP1 cell noCPT 13µM*.
